Sm TGR inh = qHTS Assay for the Inhibitors of Schistosoma Mansoni Peroxiredoxins; hit rate 3% among 360,000; Schistosoma mansoni thioredoxin glutathione reductase (TGR), Q962Y6; purified TGR, DTNB reduction, TNB absorbance 405 nm; Potency, µM (top dose mostly 114 µM), hits mostly inhibitors; active = well fitted inhibition curve with a large enough effect; inconclusive = small, poorly fitted or top-dose-only effect; inactive = no such curve, though single readings can be large or run the other way; also: nearly all actives have a fitted effect of over 60% in size
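Kinetic colorimetric format: TGR-catalysed, NADPH-driven DTNB reduction monitored via TNB absorbance. Enzyme dispensed at 20 nM; compound exposure 15 min at room temperature before reaction start.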
FMDV antiviral = High Throughput Screening for Foot and Mouth Disease Virus Antivirals. FMDV antiviral cell-based qHTS. Potency, µM (highest dose often 57.9 µM), actives largely listed as inhibitors. hit rate 1.2% among 410,000. AID 1159524, 2015; calls by dose curve; tested in HEK293T cells; also: read-out not given here; nearly all actives have a fitted effect of over 45% in size
Vaccinia Venus = qHTS for Stage-Specific Inhibitors of Vaccinia Orthopoxvirus: Venus Reporter Primary qHTS. Vaccinia virus Venus reporter expression, fluorescence. Potency, µM (series often up to 36.5 µM), usual class: inhibitors. hit rate 0.46% among 330,000. AID 720580, 2013; calls by dose curve; tested in A549 cells; also: nearly all actives have a fitted effect of over 30% in size
MARV entry inh = qHTS for inhibitors of binding or entry into cells for Marburg Virus; Marburg virus pseudotyped entry inhibition, cell reporter; Potency, µM (series often up to 37.8 µM), actives largely listed as inhibitors; hit rate 1.8% among 300,000; calls by dose curve; tested in HEK293 cells
Vaccinia mCherry = qHTS for Stage-Specific Inhibitors of Vaccinia Orthopoxvirus: mCherry Reporter Primary qHTS | Vaccinia virus mCherry reporter infection, fluorescence | Potency, µM (series often up to 36.5 µM), hits mostly inhibitors | hit rate 0.63% among 310,000; calls by dose curve; tested in A549 cells; also: nearly all actives have a fitted effect of over 35% in size
Lassa entry inh = qHTS for Inhibitors of binding or entry into cells for Lassa Virus; Lassa virus pseudotype entry inhibition, cell reporter; Potency, µM (series often up to 37.9 µM), actives largely listed as inhibitors; hit rate 1.2% among 300,000; calls by dose curve; tested in HEK293 cells; also: nearly all actives have a fitted effect of over 50% in size
Numbers stand for hits; . = inactive; ? = inconclusive; / = no result shown; [ ] = dose if it differs, or a comment. In the library only some 5.4% were active in any assay of this set; here they are far more common.

SMILES	Sm TGR inh	FMDV antiviral	Vaccinia Venus	MARV entry inh	Vaccinia mCherry	Lassa entry inh
Nc1cc(=O)[nH]c(SCC(=O)Nc2ccccc2Sc2ccc(Cl)cc2)n1	.	?	.	.	.	?
CCOc1ccc2nc(N[C@@](NC(C)=O)(C(=O)OC)C(F)(F)F)sc2c1	/	/	/	.	/	/
CCc1ccc(CNC(=O)c2ccc(-n3c(C)cc4c3CCC(C)C4)cc2)cc1 (centres undefined)	.	.	.	/	.	?
O=C(C1CCCN(S(=O)(=O)c2cccc3nsnc23)C1)N1CCN(c2ccccc2)CC1 (centres undefined)	.	?	.	?	.	?
COc1ccc(OC)c([C@H]2/C(=C(\O)c3ccc(C)cc3)C(=O)C(=O)N2Cc2ccco2)c1	/	/	/	.	/	/
Cc1ccc2cc(CCl)c(Cl)nc2c1	25.1µM	?	.	?	.	.
N#CC1=C(N)Oc2cc(O)c(Cl)cc2C1c1cccnc1 (centres undefined)	32µM	.	/	/	/	/
O=C(C1=C(O)C(=O)N(c2nccs2)C1c1ccccc1)c1cc2ccccc2o1 (centres undefined)	10µM	.	.	?	.	?
CC(=O)N1CCOc2cc(S(=O)(=O)NCc3ccccc3Cl)c(Cl)cc21	.	.	.	/	.	.
Cc1nn(C(=O)c2ccccc2)c(C)c1Sc1ccc(Cl)cc1	.	28.2µM	.	/	.	.
O=C(COC(=O)c1cccc(S(=O)(=O)N2CCc3ccccc3C2)c1)NCc1ccco1	28.2µM	.	.	.	/	.
COc1cc(-c2ncc3ccccn23)cc(OC)c1OC	.	.	.	.	.	?
COc1ccc(C2(C(=O)NCC3Cc4cccc(-c5nc(C)cnc5C)c4O3)CCCC2)cc1 (centres undefined)	/	.	.	/	.	/
CC(C)c1ccc(NS(=O)(=O)c2ccc(Cl)nc2)cc1	.	.	7.9µM	.	4µM	.
ClC(Cl)(Cl)c1nc2ccccc2n2nncc12	.	?	?	4.47µM	?	?
Cc1cccc(C)c1NC(=O)CCS(=O)(=O)c1ccc2c(c1)n(C)c(=O)c(=O)n2C	.	.	.	.	.	.
O=C1CSC(c2ccc3c(c2)OCO3)N1c1ccc(Oc2ccccc2)cc1 (centres undefined)	31.6µM	.	/	.	/	.
Cc1cc(N)n2ncc(-c3ccc(F)cc3)c2n1	.	.	.	.	?	?
COc1cc(/C=C2\N=C(C)OC2=O)cc(OC)c1OC	18µM	.	/	/	/	/
CN1C(=O)N(C)C2(c3ccccc3)NC(=O)NC12c1ccccc1 (centres undefined)	.	.	.	.	/	.
O=C(CCl)NC1CCCc2ccccc21 (centres undefined)	25µM	?	?	?	?	.
O=C(c1ccc2c(c1)N(Cc1ccccc1)C(=O)c1ccccc1S2(=O)=O)N1CCc2ccccc21	.	.	.	?	.	.
COc1ccc2c(c1)C13CCCCC1C(C2)N(C)CC3 (centres undefined)	/	/	/	11.2µM	/	?
CCC1CN(C(=O)Nc2ccccc2F)c2cc(C)ccc2O1 (centres undefined)	.	.	.	/	.	.
CCc1ccc(CNc2ccc(O)cc2)cc1	22.4µM	.	.	.	.	?
SMILES	Sm TGR inh	FMDV antiviral	Vaccinia Venus	MARV entry inh	Vaccinia mCherry	Lassa entry inh
CCOC(=O)c1c(CSc2ccccc2)n(C)c2ccc(O)c(CN3CCN(C)CC3)c12	18µM	?	/	/	/	/
O=S(=O)(c1cccc(-c2csc(N/N=C/c3ccco3)n2)c1)N1CCOCC1	.	28.2µM	/	/	/	/
CC1CCc2c(sc(NC(=O)c3ccco3)c2C(=O)O)C1 (centres undefined)	.	.	.	3.55µM	.	?
O=C1/C(=C\c2ccco2)SC(=S)N1c1ccc(O)cc1	?	.	.	?	.	.
CCCSc1ncc(Cl)c(C(=O)N2CCN(c3cccc(Cl)c3)CC2)n1	.	?	.	?	.	.
Cn1c(=O)c2c(nc(NCCc3ccccc3)n2CC(=O)NCCc2ccccc2)n(C)c1=O	.	.	.	.	/	.
Cc1ccc(C)c(-c2csc(N/N=C/c3ccco3)n2)c1	.	.	.	5.01µM	?	2µM
CCOc1ccccc1N(C)C(=O)CCS(=O)(=O)c1ccc2c(c1)NC(=O)C(C)S2 (centres undefined)	35µM	.	.[7.34 µM]	/	.[7.34 µM]	/
C#CCOCCOCCOCCNc1nc(N2CCN(C(=O)CCCCCCCCCCNC(=O)Cn3cc(C[C@@H](C)O)nn3)CC2)nc(N2CCN(C(=O)CCCCCCCCCCNC(=O)[C@@H]([C@H](C)CC)n3cc(CCCCCN)nn3)CC2)n1	.	35µM	?	/	?	/
COc1ccc(CN2CCN(C(=O)c3ccc(S(=O)(=O)NCc4ccco4)cc3)CC2)cc1	.	?	.	0.316µM	.	?
COc1ccccc1C1CN(Cc2cccc3c2OCO3)Cc2ccccc2O1 (centres undefined)	/	.	.	/	.	/
COc1cc(-c2cnc3ccccc3c2)cc2c1OCCN(S(=O)(=O)C[C@]13CC[C@H](CC1=O)C3(C)C)C2	/	.	.	/	.	/
O=C(CN(c1cccc(C(F)(F)F)c1)S(=O)(=O)c1ccc(Cl)c([N+](=O)[O-])c1)NCc1ccccc1Cl	.	40µM	.	?	.	?
Cc1nn(-c2nc(-c3ccc(F)cc3)cc(C(F)(F)F)n2)c(C)c1Br	.	?	.	.	.	.
COc1cc(CNc2cccc(F)c2)cc(Br)c1O	13µM	.	.	.	.	.
C=CCC[C@@H](Cc1ccc(F)cc1)C(=O)OC[C@H](Cc1c[nH]c2ccccc12)NC(=O)[C@@H](CC=C)CC(=O)N[C@H](CO)Cc1ccccc1	/	.	?	/	.	/
COc1cccc(N2CCN(C(=O)CCCCCNc3nc(=S)[nH]c4ccccc34)CC2)c1	.	25.1µM	.	?	.	.
COc1cccc(NC(=O)Cn2c(=O)n(-c3ccc(C)cc3)c(=O)c3ccccc32)c1	.	.	.	?	.	.
CC(=O)Nc1ccc(N2C(=O)CC(Sc3nc(C)cc(C)n3)C2=O)cc1 (centres undefined)	50µM	.	.	.	.	.
NC(=O)c1ncn(C2OC(CO)C(O)C2O)c1N (centres undefined)	/	?	.	/	.	/
COc1ccc(COC(=O)NN=C2C[C@@H](O)[C@@H](O)[C@@H]3[C@H]4C(=O)N(Cc5ccc6c(c5)OCO6)C(=O)[C@@H]4CC[C@H]23)cc1	/	/	/	.	/	0.27µM
COc1cc(OC)cc(C(=O)NC(=S)N(Cc2ccccc2)C(C)C)c1	?	.	.	?	.	?
COc1cccc(N2C(=O)CC(Sc3nc(C)cc(C)n3)C2=O)c1 (centres undefined)	.	.	.	.	.	.
CC[C@H](C)/C=C(C)/C=C/C1=CC2=C(Cl)C(=O)[C@](C)(OC(C)=O)C(=O)C2=CO1	/	.	?	/	?	/
CC(C)(C)NNC(=S)Nc1cccc(C(F)(F)F)c1	.	.	.[7.34 µM]	.	?	.
CC(C)(C)C(=O)NCC(c1ccc2c(c1)OCO2)N1CCOCC1 (centres undefined)	.	.	.	/	.	.
CCOc1ccc(-c2nnc(SCC(=O)Nc3ccc(C)cc3C)o2)cc1	.	.	.	.	.	.
COc1ccc(-c2onc(C)c2C)cc1S(=O)(=O)N1c2ccccc2CC1C (centres undefined)	.	.	?	/	.	?
Cc1ccc(C(=O)c2oc3ccccc3c2NC(=O)Cc2coc3c(C)c(C)ccc23)cc1	.	.	.	?	.	?

High-throughput results deposited in PubChem BioAssay by National Center for Advancing Translational Sciences (NCATS).
